Consider 25 compounds from the supplement of paper PMC6089552.

For this test, the system named is A673/TR/shEF. The test can be described thus: cell viability (LOESS-normalised, relative to median of negative controls) (log2 ratio); higher = more viable cells (less compound effect), active = hit call of the paper (over 3 MAD below the median). To be noted: treatment time: 72 h. In outline: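 Viability of A673/TR/shEF Ewing sarcoma cells was determined by CellTiter-Glo luminescence. The cells, at 1,500 per well in 384-well plates, were grown with or without doxycycline from 24 h before compound addition to switch on EWS-FLI1 shRNA knockdown, then exposed for three days to library compounds at two or more concentrations or to DMSO controls. Signals were LOESS-corrected plate by plate, normalised to the negative-control median and log2-transformed.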

The mark [1] stands for this setting: 0.25 µM, library screen: screen1, EWS-FLI1 expression: high (no doxycycline).
[2] abbreviates: 0.25 µM, library screen: screen1, EWS-FLI1 expression: low (doxycycline-induced shRNA knockdown).
Where [3] appears, read: 2.5 µM, library screen: screen1, EWS-FLI1 expression: high (no doxycycline).
Where [4] appears, read: 2.5 µM, library screen: screen1, EWS-FLI1 expression: low (doxycycline-induced shRNA knockdown).
The mark [5] stands for this setting: 0.25 µM, library screen: screen2, EWS-FLI1 expression: high (no doxycycline).
Setting [6] is: 0.25 µM, library screen: screen2, EWS-FLI1 expression: low (doxycycline-induced shRNA knockdown).
[7] abbreviates: 2.5 µM, library screen: screen2, EWS-FLI1 expression: high (no doxycycline).
Setting [8] is: 2.5 µM, library screen: screen2, EWS-FLI1 expression: low (doxycycline-induced shRNA knockdown).

In all, about 3,200 compounds went through this assay and about 300 (9.4%) showed activity. This is one part of a sample in which actives are shown more often than they occur. Values without a mark were called inactive.

As to `O=c1cc([C@H]2Oc3cc(O)cc(O)c3C[C@H]2O)cc2c([C@H]3Oc4cc(O)cc(O)c4C[C@H]3O)cc(O)c(O)c2c1O`, the “cell viability (log2)” value is, setting by setting: under setting [1], 0.0869; under setting [2], 0.0834; under setting [3], 0.134; under setting [4], 0.162.

Consider `C[n+]1cc2c3c(ccc2c2ccc4cc5c(cc4c21)OCO5)OCO3`, for which the “cell viability (log2)” value reads like this: (0.025 µM, library screen: screen2, EWS-FLI1 expression: high (no doxycycline)) 0.0722; (0.025 µM, library screen: screen2, EWS-FLI1 expression: low (doxycycline-induced shRNA knockdown)) 0.0049; under setting [1], 0.0872; under setting [2], 0.0117; under setting [5], 0.116; under setting [6], 0.0651. For the same compound, the “cell viability (log2)” value under setting [3] is -0.232 (active); the “cell viability (log2)” value under setting [4] is -0.0123; the “cell viability (log2)” value under setting [7] is -0.101 (active); the “cell viability (log2)” value under setting [8] was -0.0563; the “cell viability (log2)” value (25 µM, library screen: screen2, EWS-FLI1 expression: high (no doxycycline)) is -4.23 (active); the “cell viability (log2)” value (25 µM, library screen: screen2, EWS-FLI1 expression: low (doxycycline-induced shRNA knockdown)) is -4.28 (active).

Turning to `COc1ccc(C(=O)C=Cc2ccccc2)cc1`, the “cell viability (log2)” value by setting is: under setting [1], 0.0817; under setting [2], 0.0563; under setting [3], 0.0612; under setting [4], 0.0356.

In the case of `CC(C)=CC1C(CO)C1(C)C` (stereo unspecified), the “cell viability (log2)” value by setting is: under setting [1], 0.105; under setting [2], 0.00359; under setting [3], 0.117; under setting [4], 0.123.

As for `CCOC(=O)c1sc(C)c2c(=O)n(C3CCCCC3)cnc12`, the “cell viability (log2)” value under setting [1] is 0.0769, the “cell viability (log2)” value under setting [2] was 0.0757, the “cell viability (log2)” value under setting [3] was 0.067 and the “cell viability (log2)” value under setting [4] is -0.0142.

As to `Cc1ccc(S(=O)(=O)/C=C/C#N)cc1`, the “cell viability (log2)” value is, setting by setting: (0.025 µM, library screen: screen1, EWS-FLI1 expression: high (no doxycycline)) 0.231; (0.025 µM, library screen: screen1, EWS-FLI1 expression: low (doxycycline-induced shRNA knockdown)) -0.0315; under setting [1], 0.131; under setting [2], 0.0518; under setting [5], 0.14; under setting [6], -0.0223. Moreover, the “cell viability (log2)” value by setting is: under setting [3], -0.841 (active); under setting [4], -0.123; under setting [7], -0.102 (active); under setting [8], 0.0315; (25 µM, library screen: screen1, EWS-FLI1 expression: high (no doxycycline)) -3.58 (active); (25 µM, library screen: screen1, EWS-FLI1 expression: low (doxycycline-induced shRNA knockdown)) -2.12 (active).

Take `CC(C)(C)c1ccc(S(=O)(=O)/C=C/C#N)cc1`: the “cell viability (log2)” value under setting [5] is 0.205, the “cell viability (log2)” value under setting [6] is 0.163, the “cell viability (log2)” value under setting [7] was -0.121 (active) and the “cell viability (log2)” value under setting [8] is 0.0273.

Regarding `C[C@@H](Oc1ccccc1)C(=O)N[C@@H]1C(=O)N2[C@@H]1SC(C)(C)[C@@H]2C(=O)O`, the “cell viability (log2)” value was 0.0816 under setting [1], 0.0301 under setting [2], 0.188 under setting [3] and 0.189 under setting [4].

For `CC1=C[C@@H]2[C@@H](CC1)[C@](C)(O)CC[C@H]2C(C)C`, the “cell viability (log2)” value reads like this: under setting [1], 0.0888; under setting [2], 0.0211; under setting [3], 0.101; under setting [4], 0.102.

Turning to `C=C1C2CC[C@@]3(C)[C@H](c4ccoc4)OC(=O)C[C@]13O[C@H]1C[C@H](OC(C)=O)C(C)(C)[C@H](CC(=O)OC)[C@@]21C`, the “cell viability (log2)” value under setting [1] was 0.122, the “cell viability (log2)” value under setting [2] is 0.0225, the “cell viability (log2)” value under setting [3] was 0.146 and the “cell viability (log2)” value under setting [4] is 0.192.

Consider `Cc1onc(-c2c(Cl)cccc2Cl)c1C(=O)Nc1ccc(Br)cc1F`, for which the “cell viability (log2)” value is 0.112 under setting [1], 0.103 under setting [2], 0.116 under setting [3] and 0.0234 under setting [4].

In the case of `O=C(/C=C/c1ccc(O)c(O)c1)O[C@H](Cc1ccc(O)c(O)c1)C(=O)O`, the “cell viability (log2)” value runs as follows: under setting [1], 0.0508; under setting [2], 0.0752; under setting [3], 0.0833; under setting [4], 0.158.

Consider `O=C(O)/C=C/c1ccc(O)c(O)c1`, for which the “cell viability (log2)” value is, setting by setting: under setting [1], 0.082; under setting [2], -0.0191; under setting [5], 0.181; under setting [6], 0.126; under setting [3], 0.109; under setting [4], 0.0871. For the same compound, the “cell viability (log2)” value reads like this: under setting [7], 0.0522; under setting [8], 0.0284.

Turning to `O=C(/C=C/c1ccc(O)c(O)c1)OCCc1ccccc1`, the “cell viability (log2)” value was 0.197 under setting [5], 0.0712 under setting [6], -0.129 (active) under setting [7] and 0.0968 under setting [8].

As to `N[C@@H](CSCSC[C@H](N)C(=O)O)C(=O)O`, the “cell viability (log2)” value by setting is: under setting [1], 0.0746; under setting [2], 0.0305; under setting [3], 0.129; under setting [4], 0.147.

Consider `N#Cc1c(-c2ccc(Br)cc2)cc(-c2ccc3c(c2)OCO3)c(C#N)c1N`, for which the “cell viability (log2)” value under setting [1] was 0.0622, the “cell viability (log2)” value under setting [2] is 0.109, the “cell viability (log2)” value under setting [3] was 0.154 and the “cell viability (log2)” value under setting [4] is 0.0524.

Turning to `CCCc1occc(=O)c1C=CO`, the “cell viability (log2)” value by setting is: under setting [1], -0.0143; under setting [2], 0.0143; under setting [3], 0.203; under setting [4], 0.0516.

With `Nc1ccc(S(=O)(=O)Nc2ccccn2)cc1`, the “cell viability (log2)” value by setting is: under setting [1], 0.0477; under setting [2], 0.097; under setting [3], 0.18; under setting [4], 0.163.

As to `Nc1ccc(S(=O)(=O)Nc2ncccn2)cc1`, the “cell viability (log2)” value runs as follows: (0.103 µM, library screen: screen3, EWS-FLI1 expression: high (no doxycycline)) 0.169; (0.103 µM, library screen: screen3, EWS-FLI1 expression: low (doxycycline-induced shRNA knockdown)) 0.0541; under setting [1], 0.0966; under setting [2], 0.142; (0.308 µM, library screen: screen3, EWS-FLI1 expression: high (no doxycycline)) 0.163; (0.308 µM, library screen: screen3, EWS-FLI1 expression: low (doxycycline-induced shRNA knockdown)) 0.0301. For the same compound, the “cell viability (log2)” value is 0.117 (0.926 µM, library screen: screen3, EWS-FLI1 expression: high (no doxycycline)); 0.108 (0.926 µM, library screen: screen3, EWS-FLI1 expression: low (doxycycline-induced shRNA knockdown)); 0.146 under setting [3]; 0.202 under setting [4]; 0.14 (2.8 µM, library screen: screen3, EWS-FLI1 expression: high (no doxycycline)); 0.0823 (2.8 µM, library screen: screen3, EWS-FLI1 expression: low (doxycycline-induced shRNA knockdown)). In addition, the “cell viability (log2)” value by setting is: (8.3 µM, library screen: screen3, EWS-FLI1 expression: high (no doxycycline)) 0.0532; (8.3 µM, library screen: screen3, EWS-FLI1 expression: low (doxycycline-induced shRNA knockdown)) 0.0153; (25 µM, library screen: screen3, EWS-FLI1 expression: high (no doxycycline)) 0.0911; (25 µM, library screen: screen3, EWS-FLI1 expression: low (doxycycline-induced shRNA knockdown)) 0.15.

On to `Nc1ccc(S(=O)(=O)Nc2ccnn2-c2ccccc2)cc1`, for which the “cell viability (log2)” value under setting [1] was 0.0545; the “cell viability (log2)” value under setting [2] is -0.0171; the “cell viability (log2)” value under setting [5] was 0.053; the “cell viability (log2)” value under setting [6] was 0.048; the “cell viability (log2)” value under setting [3] is 0.14; the “cell viability (log2)” value under setting [4] is 0.0403. The “cell viability (log2)” value is -0.179 (active) under setting [7] and -0.12 (active) under setting [8].

As for `COC(=O)C[C@H]1C(C)(C)C(=O)[C@@H]2CC3C4=CC(=O)O[C@@H](c5ccoc5)[C@]4(C)CC[C@@H]3[C@@]1(C)C2=O` (stereo partly specified), the “cell viability (log2)” value runs as follows: under setting [1], 0.00456; under setting [2], 0.0839; under setting [3], 0.0543; under setting [4], 0.0477.

Regarding `COc1ccc2c(c1)O[C@@H]1c3ccc(OC)cc3OC[C@H]21`, the “cell viability (log2)” value runs as follows: under setting [1], 0.0429; under setting [2], 0.176; under setting [3], 0.0512; under setting [4], 0.136.

Regarding `C[C@]12CC[C@H](O)C[C@H]1C[C@@H]1OC13C2[C@H](O)C(=O)[C@]1(C)[C@@H](C2=CC(=O)OC2)CC[C@]31O` (stereo partly specified), the “cell viability (log2)” value is 0.026 under setting [1], -0.0692 under setting [2], 0.111 under setting [3] and -0.106 under setting [4].

Take `C[C@H]1O[C@@H](O[C@H]2[C@@H](O)C[C@H](O[C@H]3[C@@H](O)C[C@H](O[C@H]4CC[C@@]5(C)[C@H](CC[C@@H]6[C@@H]5CC[C@]5(C)[C@@H](C7=CC(=O)OC7)CC[C@]65O)C4)O[C@@H]3C)O[C@@H]2C)C[C@H](O)[C@@H]1O`: the “cell viability (log2)” value is, setting by setting: under setting [1], -2.45 (active); under setting [2], -2.04 (active); under setting [3], -3.94 (active); under setting [4], -4.23 (active).

With `C[C@H]1O[C@@H](O[C@H]2[C@@H](O)C[C@H](O[C@H]3[C@@H](O)C[C@H](O[C@H]4CC[C@@]5(C)[C@H](CC[C@@H]6[C@@H]5C[C@@H](O)[C@]5(C)[C@@H](C7=CC(=O)OC7)CC[C@]65O)C4)O[C@@H]3C)O[C@@H]2C)C[C@H](O)[C@@H]1O`, the “cell viability (log2)” value was -0.0229 under setting [1], -0.153 under setting [2], -2.32 (active) under setting [3] and -1.91 (active) under setting [4].
